# Laboratory results from PubChem BioAssay (EPA / NIEHS).
# Inconclusive results are not listed. The source made the active and inactive calls. How the source made its calls, unless noted: active means hit-call score of the fitted dose curve at least 0.9, where 1 is the maximum; inactive means score below 0.9.
# Key:
# [1] = CCTE_Simmons_MITO_basal_resp_rate: CCTE's HepG2 Seahorse XF Respirometric Screening Assay at Basal Respiratory State, Simmons Lab (AID 2284001); details: actives raise or lower the signal
# In short: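 HepG2 cells were given test chemicals at 7 concentrations, 125 nM to 100 uM final, and oxygen consumption rate was read every 6 min (3 min mix, 3 min measure) over 72 min. Basal-phase OCR was fitted bidirectionally against DMSO.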
# [2] = CCTE_Simmons_MITO_max_resp_rate: CCTE's HepG2 Seahorse XF Respirometric Screening Assay at Maximal Respiratory State [uncoupled], Simmons Lab (AID 2284002); details: actives raise or lower the signal
# In short: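 Maximal (FCCP-uncoupled) respiration rate in HepG2, from Seahorse kinetic OCR over 72 min at 6 min cycles. Compounds at 125 nM–100 uM final, 7 points, three biological replicates; both directions fit relative to DMSO.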
# [3] = CCTE_Simmons_MITO_inhib_resp_rate: CCTE's HepG2 Seahorse XF Respirometric Screening Assay at Inhibited Respiratory State [full ETC block], Simmons Lab (AID 2284006); details: actives raise or lower the signal
# In short: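 HepG2 oxygen consumption was measured by Seahorse XF after compound, FCCP, then rotenone/antimycin A injections. Seven concentrations from 125 nM to 100 uM (final) were tested, with 6-min kinetic reads over 72 minutes. Inhibited-state OCR was fitted bidirectionally against DMSO.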
# [4] = CCTE_Simmons_MITO_viability: CellTiter-Glo Viability Assessment for CCTE's HepG2 Seahorse XF Respirometric Screening Assay [post-hoc], Simmons Lab (AID 2284007; active means hit-call score of the fitted dose curve at least 0.9, where 1 is the maximum)
# In short: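 HepG2 cells exposed 90 min to 7 concentrations from 125 nM to 100 uM final, then ATP measured by luciferase luminescence. Three biological replicates per concentration; DMSO vehicle; dichlone control at 10 nM–100 uM.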
# [5] = CCTE_Harrill_HTTr_Viability_MCF7: CCTE's 6-hour Cell Viability Assessment for the High-Throughput Transcriptomics (HTTr) Platform, in MCF-7 cells cultured in DMEM + 10% fetal bovine serum, Harrill Lab (AID 2284010)
# In short: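 MCF-7 cells in DMEM + 10% FBS, 384-well, exposed 6 h to an eight-point dilution series. Membrane integrity scored by high-content imaging of propidium iodide exclusion; bidirectional fit versus DMSO.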
# [6] = CCTE_Harrill_HTTr_Apoptosis_MCF7: CCTE's 6-hour Apoptosis Assessment for the High-Throughput Transcriptomics (HTTr) Platform, in MCF-7 cells cultured in DMEM + 10% fetal bovine serum, Harrill Lab (AID 2284011)
# In short: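 High-content imaging of CellEvent Caspase 3/7 Green signal follows a six-hour exposure, with eight concentrations per chemical. MCF-7 cells grown in DMEM plus 10% fetal bovine serum; activity fitted in both directions against DMSO.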
# [7] = molecular target: Nucleoli Translocation, AR (gene 367) (UniProt P10275); assay: UPITT_HCI_U2OS_AR_TIF2_Nucleoli_Antagonist: University of Pittsburgh U2OS Androgen Receptor-Transcriptional Intermediary Factor 2 (AR-TIF2) Antagonism High Content Imaging Assay for Nucleoli Translocation (AID 2283997; active means hit-call score of the fitted dose curve at least 0.9, where 1 is the maximum)
# Sequence of Nucleoli Translocation, AR (gene 367) (P10275 whole entry, looked up): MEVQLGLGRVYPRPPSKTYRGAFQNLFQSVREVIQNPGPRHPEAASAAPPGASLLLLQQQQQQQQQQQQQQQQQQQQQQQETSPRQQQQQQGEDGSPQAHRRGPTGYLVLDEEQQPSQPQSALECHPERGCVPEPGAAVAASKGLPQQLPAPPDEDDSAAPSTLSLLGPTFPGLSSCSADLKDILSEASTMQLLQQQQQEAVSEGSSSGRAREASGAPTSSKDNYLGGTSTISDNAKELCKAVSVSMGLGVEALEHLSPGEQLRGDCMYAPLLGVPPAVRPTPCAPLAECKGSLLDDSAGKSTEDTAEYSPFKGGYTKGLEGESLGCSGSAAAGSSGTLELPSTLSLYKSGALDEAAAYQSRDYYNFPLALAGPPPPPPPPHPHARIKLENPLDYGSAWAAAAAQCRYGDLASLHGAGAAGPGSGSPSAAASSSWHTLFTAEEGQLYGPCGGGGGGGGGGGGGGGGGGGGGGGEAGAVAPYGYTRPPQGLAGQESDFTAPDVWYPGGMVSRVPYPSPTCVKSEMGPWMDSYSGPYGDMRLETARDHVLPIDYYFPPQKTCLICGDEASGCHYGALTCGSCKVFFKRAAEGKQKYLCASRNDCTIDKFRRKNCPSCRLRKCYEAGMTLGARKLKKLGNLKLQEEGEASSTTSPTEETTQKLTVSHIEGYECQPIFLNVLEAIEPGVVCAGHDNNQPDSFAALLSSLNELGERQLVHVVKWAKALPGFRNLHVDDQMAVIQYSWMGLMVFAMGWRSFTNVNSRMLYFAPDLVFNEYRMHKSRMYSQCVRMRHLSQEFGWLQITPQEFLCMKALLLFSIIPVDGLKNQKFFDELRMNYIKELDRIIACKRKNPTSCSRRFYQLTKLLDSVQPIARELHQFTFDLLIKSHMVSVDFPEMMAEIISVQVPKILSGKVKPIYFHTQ
# In short: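 U2OS cells expressing RFP-tagged human AR and GFP-tagged TIF2 were imaged by high-content fluorescence microscopy for red AR signal in the nucleolar region. Compounds were screened at 20 uM final (0.2% DMSO), with activity fitted relative to DHT as baseline.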
# [8] = molecular target: Nucleoli Translocation, AR (gene 367) (UniProt P10275); assay: UPITT_HCI_U2OS_AR_TIF2_Nucleoli_Agonist: University of Pittsburgh U2OS Androgen Receptor-Transcriptional Intermediary Factor 2 (AR-TIF2) Agonism High Content Imaging Assay for Nucleoli Translocation (AID 2283998; active means hit-call score of the fitted dose curve at least 0.9, where 1 is the maximum)
# In short: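 Nucleolar translocation of AR-RFP, with TIF2-GFP coexpressed in human osteosarcoma U2OS, imaged by high-content fluorescence. Compounds tested singly at 20 uM final, confirmed in triplicate, then titrated 0.195–50 uM final; gain-of-signal relative to DMSO.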
# [9] = molecular target: Ratio of Nucleoli Translocation and Cytoplasm, AR (gene 367) (UniProt P10275); assay: UPITT_HCI_U2OS_AR_TIF2_Nucleoli_Cytoplasm_Ratio_Agonist: University of Pittsburgh U2OS Androgen Receptor-Transcriptional Intermediary Factor 2 (AR-TIF2) Agonism High Content Imaging Assay for Ratio of Nucleoli Translocation and Cytoplasm (AID 2284000; active means hit-call score of the fitted dose curve at least 0.9, where 1 is the maximum;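 further: hits raise the red nucleolar to cytoplasm ratio above vehicle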)
# Sequence of Ratio of Nucleoli Translocation and Cytoplasm, AR (gene 367) (P10275 whole entry, looked up): as above
# In short: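 U2OS cells expressing RFP-tagged human AR and GFP-tagged TIF2 were imaged by high-content fluorescence microscopy. The endpoint is the ratio of nucleolar to cytoplasmic red fluorescence, fitted for gain of signal relative to DMSO. Concentration-response spanned 0.195 to 50 uM final (0.5% DMSO).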
# [10] = CCTE_Harrill_HTTr_CellCount_MCF7: CCTE's Cell Proliferation Assessment for the High-Throughput Transcriptomics (HTTr) Platform, Harrill Lab (AID 2284012; active means hit-call score of the fitted dose curve at least 0.9, where 1 is the maximum;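 further: cells exposed to compound for six hours; intended direction is loss of nuclei count meaning fewer cells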)
# In short: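 MCF7 cells exposed 6 hours to an eight-point dilution series; Hoechst-stained nuclei counted by high-content imaging. Bidirectional curve fitting against DMSO baseline.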
# [11] = molecular target: Ratio of Nucleoli Translocation and Cytoplasm, AR (gene 367) (UniProt P10275); assay: UPITT_HCI_U2OS_AR_TIF2_Nucleoli_Cytoplasm_Ratio_Antagonist: University of Pittsburgh U2OS Androgen Receptor-Transcriptional Intermediary Factor 2 (AR-TIF2) Antagonism High Content Imaging Assay for Ratio of Nucleoli Translocation and Cytoplasm (AID 2283999; active means hit-call score of the fitted dose curve at least 0.9, where 1 is the maximum;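 further: antagonists lower the DHT-driven ratio of nucleolar to cytoplasmic red signal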)
# In short: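 U2OS cells co-expressing RFP-tagged human AR and GFP-tagged TIF2, antagonist mode with DHT as baseline. Nucleolar-to-cytoplasmic red fluorescence ratio imaged by high-content microscopy; final compound 20 uM (0.2% DMSO) primary, 0.195–50 uM (0.5% DMSO) concentration-response.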
# [12] = CCTE_Shafer_MEA_acute_spike_number: CCTE's Neural Acute Assay for Total Number of Spikes, Shafer Lab (AID 2284008)
# In short: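 Total spike count from 40 min recordings before and during compound exposure (0.03-40 uM), given as per-well percent change. Cortical cultures from rat, DIV 13 or 15, 37 C; adaptive detection threshold 8x rms noise.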
# [13] = CCTE_Shafer_MEA_acute_firing_rate_mean: CCTE's Neural Acute Assay for Mean Firing Rate, Shafer Lab (AID 2284009);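 further: analyzed for loss of signal so actives lower firing rate relative to DMSO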
# In short: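 Read-out: well-mean spike rate (spikes/recording length/electrodes), % change from 40 min pre-dose baseline to 40 min with compound. Rat cortical cultures, DIV 13 or 15, 37 C; 0.03-40 uM; DMSO as negative control.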
# [14] = CCTE_Shafer_MEA_acute_burst_number: CCTE's Neural Acute Assay for Single-Electrode Bursts, Shafer Lab (AID 2284013)
# In short: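 Rat cortical cultures, DIV 13/15; 40 min baseline, then 40 min with compound 0.03-40 uM, 37 C. Spikes: 300-5000 Hz band-pass, threshold 8x rms noise. Readout = % change in single-electrode bursts vs baseline, loss-of-signal fit.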
# [15] = CCTE_Shafer_MEA_acute_burst_duration_mean: CCTE's Neural Acute Assay for Mean Burst Duration, Shafer Lab (AID 2284014);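 further: hits are decreases in mean burst duration relative to DMSO controls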
# In short: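 Primary rat cortical neurons on 16-electrode MEA wells, treated on DIV 13 or 15 with compound (0.03-40 uM; ≥3 wells each). 40-min baseline and 40-min exposure recordings at 37 C; percent change in mean burst duration per well versus DMSO.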
# [16] = CCTE_Shafer_MEA_acute_interburst_interval_mean: CCTE's Neural Acute Assay for Mean Interburst Interval, Shafer Lab (AID 2284016);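 further: percent change of mean interburst interval versus each well's own pre-dose baseline; curves fitted for decrease in interburst interval relative to DMSO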
# In short: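 Primary rat cortical neurons on 16-electrode MEA wells were recorded 40 min at baseline on DIV 13 or 15, then 40 min after compound (0.03-40 uM), at 37 C. Value is percent change in mean interburst interval per well, DMSO as negative control.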
# [17] = CCTE_Shafer_MEA_acute_burst_percentage_std: CCTE's Neural Acute Assay for Standard Deviation of Burst Percentage, Shafer Lab (AID 2284018);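 further: fitted in the negative direction so actives lower burst percentage SD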
# In short: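 Primary rat cortical neurons on 16-electrode MEA wells were recorded 40 min at baseline (DIV 13 or 15), then 40 min after compound (0.03-40 uM), at 37 C. Well value is SD across electrodes of spikes-in-bursts/total spikes; endpoint is percent change, DMSO-referenced.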
# [18] = CCTE_Shafer_MEA_acute_per_network_burst_spike_number_mean: CCTE's Neural Acute Assay for Average Number of Spikes in a Network Burst, Shafer Lab (AID 2284019)
# In short: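 Primary rat cortical neurons on 16-electrode MEA wells, DIV 13 or 15, 37 C; 40-min baseline then 40-min recording with compound (0.03-40 uM). Spikes per network burst (total spikes/number of bursts) expressed as percent change from baseline, DMSO reference.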
# [19] = CCTE_Shafer_MEA_acute_per_network_burst_spike_number_std: CCTE's Neural Acute Assay for Standard Deviation of Number of Spikes in a Network Burst, Shafer Lab (AID 2284020);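 further: fitted for decrease in spike-number SD versus DMSO so actives lower it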
# In short: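 Primary rat cortical neurons on 48-well MEAs (16 electrodes/well) recorded at DIV 13 or 15: 40-min baseline, then 40 min with compound (0.03-40 uM), 37 C. Value is percent change in SD of spikes per network burst, relative to DMSO.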
# [20] = CCTE_Shafer_MEA_acute_per_network_burst_electrodes_number_mean: CCTE's Neural Acute Assay for Mean Number of Electrodes in a Network Burst, Shafer Lab (AID 2284021);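 further: curves fitted for decreases only so hits reduce electrodes per burst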
# In short: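 Percent change from baseline was computed as mean electrode count per network burst, comparing 40 min recordings before and during compound (0.03-40 uM) exposure. Cultures were rat cortical neurons at DIV 13 or 15, recorded on MEAs at 37 C with an adaptive 8x rms threshold.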
smiles,measurement,setting,value
O=C(O)c1cccc(C[C@@H]2COc3ccc(OCc4nc5cc(F)ccc5s4)cc3[C@@H]2O)c1,outcome,[1],inactive
same,AC50,[2],25 µM (active)
same,outcome,[3],inactive
same,outcome,[4],inactive
same,outcome,[5],inactive
same,outcome,[6],inactive
CCCCOC(=O)c1ccccc1,outcome,[7],inactive
same,outcome,[8],inactive
same,outcome,[9],inactive
same,outcome,[6],inactive
same,outcome,[10],inactive
CCN(CC)C(=S)SSC(=S)N(CC)CC,AC50,[7],19.8 µM (active)
same,AC50,[8],50 µM (active)
same,AC50,[11],11.7 µM (active)
same,AC50,[9],64.4 µM (active)
same,outcome,[1],inactive
same,outcome,[2],inactive
same,outcome,[3],inactive
same,outcome,[4],inactive
same,outcome,[6],inactive
same,outcome,[10],inactive
CCCCCCCC/C=C\CCCCCCCC(=O)OC[C@@H](O)[C@H]1OC[C@H](O)[C@H]1O,outcome,[12],inactive
same,outcome,[13],inactive
same,outcome,[6],inactive
same,outcome,[10],inactive
same,outcome,[14],inactive
same,outcome,[15],inactive
same,outcome,[16],inactive
same,outcome,[17],inactive
same,outcome,[18],inactive
same,outcome,[19],inactive
same,outcome,[20],inactive
CCCCCCCCCCCCCCCCOS(=O)(=O)O,outcome,[7],inactive
same,outcome,[5],inactive
same,outcome,[6],inactive
COc1cc2c(c(OC)c1OC)-c1ccc(OC)c(=O)cc1[C@@H](NC(C)=O)CC2,outcome,[7],inactive
same,outcome,[8],inactive
same,outcome,[11],inactive
same,outcome,[9],inactive
same,outcome,[12],inactive
same,outcome,[13],inactive
same,outcome,[5],inactive
same,outcome,[6],inactive
same,outcome,[10],inactive
same,AC50,[14],34 µM (active)
same,outcome,[15],inactive
same,outcome,[16],inactive
same,outcome,[17],inactive
same,outcome,[18],inactive
same,outcome,[19],inactive
same,AC50,[20],31.6 µM (active)
CCCCC(CC)C(=O)OCCOCCOCCOC(=O)C(CC)CCCC (centres undefined),outcome,[7],inactive
same,outcome,[8],inactive
same,outcome,[11],inactive
same,outcome,[9],inactive
same,outcome,[12],inactive
same,outcome,[13],inactive
same,outcome,[5],inactive
same,outcome,[6],inactive
same,outcome,[10],inactive
same,outcome,[14],inactive
same,outcome,[15],inactive
same,outcome,[16],inactive
same,outcome,[17],inactive
same,outcome,[18],inactive
same,outcome,[19],inactive
same,outcome,[20],inactive
CCCCCCOC(=O)CC(CC(=O)OCCCCCC)(OC(=O)CCC)C(=O)OCCCCCC,outcome,[7],inactive
same,outcome,[8],inactive
same,outcome,[9],inactive
same,outcome,[5],inactive
same,outcome,[6],inactive
same,outcome,[10],inactive
O=C1CN(N=Cc2ccc([N+](=O)[O-])o2)C(=O)N1,outcome,[1],inactive
same,AC50,[2],12.7 µM (active)
same,AC50,[3],46.8 µM (active)
same,outcome,[4],inactive
same,outcome,[5],inactive
same,outcome,[6],inactive
same,outcome,[10],inactive
CCCc1ccccc1,outcome,[12],inactive
same,outcome,[13],inactive
same,outcome,[14],inactive
same,outcome,[15],inactive
same,outcome,[16],inactive
same,outcome,[17],inactive
same,outcome,[18],inactive
same,outcome,[19],inactive
same,outcome,[20],inactive
Cc1nccn1-c1ccc(Sc2cccc(C3(C(N)=O)CCOCC3)c2)cc1,AC50,[1],9.2 µM (active)
same,AC50,[2],5.55 µM (active)
same,AC50,[3],13.2 µM (active)
same,outcome,[4],inactive
same,outcome,[6],inactive
